Results taken from PubChem BioAssay.
Activity calls are given as the source filed them.

Key:
[1] = E. coli DRC41 culture turbidity changes, primary screen, E. coli filamentation inducer project, strain DRC41, OD650, 48 h (AID 1152);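 note: E. coli MC1000 strain DRC41 lacking acrAB efflux pump and sulA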; conditions: E. coli DRC41 (acrAB sulA), higher = more signal, called active from +8 up or from −8 down
[2] = small-molecule binders of probe aLefty1, primary screen, biochemical, small-molecule microarray, 635/667 nm fluorescence (AID 1153); conditions: higher = more signal;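 note: score merges spot fluorescence with signal-to-noise ratio from the scanned slide images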
[3] = PSAC antagonists in infected red cells, primary screen, cell-based, P. falciparum Indochina, OD700, 1 h (AID 1154); conditions: P. falciparum Indochina infected RBC osmotic lysis, higher = more signal, called active from +8 up or from −8 down
[4] = PSAC antagonists in infected red cells, primary screen, cell-based, P. falciparum Indochina, OD700, 2 h (AID 1155);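 note: lysis reports solute entry through the parasite surface anion channel PSAC; channel blockers reduce lysis of infected cells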; conditions: P. falciparum Indochina infected erythrocytes, osmotic lysis OD700; higher = more signal, called active from +8 up or from −8 down
[5] = osmotic lysis modulators in infected erythrocytes, primary screen, PSAC antagonist project, cell-based, P. falciparum Indochina, OD700, 3 h (AID 1156); conditions: higher = more signal, called active from +8 up or from −8 down
[6] = PSAC antagonists in infected red cells, primary screen, cell-based, P. falciparum Indochina, OD700, 18 h (AID 1157); conditions: P. falciparum Indochina infected erythrocytes, osmotic lysis OD700, 18 h; higher = more signal, called active from +8 up or from −8 down
[7] = modulators of S6 phosphorylation in cells, primary screen, cell-based, A549, cytoblot, luminescence, serum-stimulated (AID 1158); conditions: A549 phospho-S6 cytoblot, 5 h, higher = more signal;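 note: serum-stimulated A549 lung adenocarcinoma cells; signal is phosphorylated S6 detected by cytoblot immunostaining with HRP secondary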
[8] = target: NADPH oxidase 2 (Homo sapiens) (UniProt P04839); assay: NOX2-dependent H2O2 signal modulators, primary screen, NOX inhibitor project, cell-based, HEK293-NOX2, PMA-stimulated, Amplex Red fluorescence (AID 1159); conditions: 45 min, higher = more signal, called active from +8 up or from −8 down; note: test concentration not given here
[9] = target: NADPH oxidase 4 (Homo sapiens) (UniProt Q9NPH5); assay: NOX4-dependent H2O2 signal modulators, primary screen, NOX inhibitor project, cell-based, HEK293-NOX4, tetracycline-induced, Amplex Red fluorescence (AID 1160); conditions: 45 min, higher = more signal, called active from +8 up or from −8 down
[10] = target: NADPH oxidase 5 (Homo sapiens) (UniProt Q96PH1); assay: NOX5-dependent H2O2 signal modulators, primary screen, NOX inhibitor project, cell-based, HEK293-NOX5, Amplex Red fluorescence (AID 1161); conditions: HEK293-NOX5, ionomycin, 45 min, higher = more signal
[11] = A549 cell viability effects, profiling panel, calcein-AM fluorescence, 48 h, basal (AID 1162); conditions: higher = more signal; note: test concentration not given here
[12] = adipocyte viability effects, profiling panel, cell-based, 3T3-L1 adipocytes, calcein-AM fluorescence, 48 h, basal (AID 1163); conditions: 3T3-L1 adipocytes viability, higher = more signal; note: test concentration not given here
[13] = HepG2 cell viability effects, profiling panel, calcein-AM fluorescence, 48 h, basal (AID 1164); conditions: higher = more signal; note: test concentration not given here
[14] = MM1S cell viability effects, profiling panel, calcein-AM fluorescence, 48 h, basal (AID 1165); conditions: higher = more signal;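 note: viability of MM1S multiple myeloma cells under basal unstimulated conditions; test concentration not given here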
[15] = basal RPMI8226 viability, no added stimulus, profiling panel, cell-based, calcein-AM fluorescence, 48 h, PK04 Diversity Set (AID 1166); conditions: RPMI8226 myeloma viability, higher = more signal;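 note: cells grown under basal conditions without added stimulus; test concentration not given here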
[16] = basal HepG2 mitochondrial membrane potential changes, profiling panel, cell-based, JC-1 fluorescence, 24 h, 100 nL compound (AID 1167); conditions: higher = more signal; note: test concentration not given here
[17] = basal 3T3-L1 adipocyte mitochondrial potential changes, profiling panel, cell-based, JC-1 fluorescence, 3T3-L1 adipocytes, 24 h, 100 nL compound (AID 1168); conditions: JC-1 mitochondrial fluorescence, higher = more signal, called active from +8 up or from −8 down; note: test concentration not given here
[18] = basal RPMI8226 mitochondrial membrane potential changes, profiling panel, cell-based, JC-1 fluorescence, 24 h, 100 nL compound (AID 1169); conditions: RPMI8226 myeloma, JC-1 mitochondrial potential fluorescence, higher = more signal; note: test concentration not given here
[19] = basal MM1S mitochondrial membrane potential changes, profiling panel, cell-based, JC-1 fluorescence, 24 h, 100 nL compound (AID 1170); conditions: higher = more signal; note: test concentration not given here
[20] = A549 lung cancer cell viability effects, profiling panel, resazurin fluorescence, 24 h, PK04 Diversity Set (AID 1171); conditions: higher = more signal, called active from +8 up or from −8 down; note: test concentration not given here

NADPH oxidase 4 (Homo sapiens), sequence (Q9NPH5 whole entry, looked up): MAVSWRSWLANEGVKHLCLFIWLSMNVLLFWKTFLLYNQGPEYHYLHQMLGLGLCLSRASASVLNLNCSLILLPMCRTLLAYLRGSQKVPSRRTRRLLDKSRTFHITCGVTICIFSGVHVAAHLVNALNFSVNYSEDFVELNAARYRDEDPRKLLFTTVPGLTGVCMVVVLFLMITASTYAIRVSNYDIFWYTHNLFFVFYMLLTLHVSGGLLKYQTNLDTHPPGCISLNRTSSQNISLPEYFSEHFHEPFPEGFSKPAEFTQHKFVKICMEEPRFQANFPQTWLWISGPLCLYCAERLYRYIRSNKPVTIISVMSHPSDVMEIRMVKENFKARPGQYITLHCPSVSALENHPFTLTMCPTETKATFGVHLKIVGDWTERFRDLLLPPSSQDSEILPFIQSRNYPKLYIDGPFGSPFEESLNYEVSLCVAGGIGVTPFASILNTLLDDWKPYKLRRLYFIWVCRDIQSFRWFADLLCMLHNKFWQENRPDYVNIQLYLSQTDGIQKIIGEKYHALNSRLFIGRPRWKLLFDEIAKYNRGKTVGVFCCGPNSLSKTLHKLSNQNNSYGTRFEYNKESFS
NADPH oxidase 2 (Homo sapiens), sequence (P04839 whole entry, looked up): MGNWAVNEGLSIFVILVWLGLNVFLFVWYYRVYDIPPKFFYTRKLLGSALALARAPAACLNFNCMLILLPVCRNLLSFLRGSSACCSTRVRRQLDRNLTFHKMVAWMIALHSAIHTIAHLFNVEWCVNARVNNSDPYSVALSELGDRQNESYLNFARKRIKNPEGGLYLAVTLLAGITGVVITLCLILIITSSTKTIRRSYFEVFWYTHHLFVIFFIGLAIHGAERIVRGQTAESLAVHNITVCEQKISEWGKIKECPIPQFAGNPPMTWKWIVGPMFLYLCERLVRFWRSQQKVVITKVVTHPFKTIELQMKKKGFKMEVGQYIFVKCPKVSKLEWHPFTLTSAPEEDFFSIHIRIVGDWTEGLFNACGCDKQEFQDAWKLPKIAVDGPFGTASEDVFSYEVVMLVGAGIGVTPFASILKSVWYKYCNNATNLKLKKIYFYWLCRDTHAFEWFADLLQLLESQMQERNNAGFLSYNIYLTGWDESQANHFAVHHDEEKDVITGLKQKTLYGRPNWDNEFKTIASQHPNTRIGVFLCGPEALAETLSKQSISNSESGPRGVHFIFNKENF
NADPH oxidase 5 (Homo sapiens), sequence (Q96PH1 whole entry, looked up): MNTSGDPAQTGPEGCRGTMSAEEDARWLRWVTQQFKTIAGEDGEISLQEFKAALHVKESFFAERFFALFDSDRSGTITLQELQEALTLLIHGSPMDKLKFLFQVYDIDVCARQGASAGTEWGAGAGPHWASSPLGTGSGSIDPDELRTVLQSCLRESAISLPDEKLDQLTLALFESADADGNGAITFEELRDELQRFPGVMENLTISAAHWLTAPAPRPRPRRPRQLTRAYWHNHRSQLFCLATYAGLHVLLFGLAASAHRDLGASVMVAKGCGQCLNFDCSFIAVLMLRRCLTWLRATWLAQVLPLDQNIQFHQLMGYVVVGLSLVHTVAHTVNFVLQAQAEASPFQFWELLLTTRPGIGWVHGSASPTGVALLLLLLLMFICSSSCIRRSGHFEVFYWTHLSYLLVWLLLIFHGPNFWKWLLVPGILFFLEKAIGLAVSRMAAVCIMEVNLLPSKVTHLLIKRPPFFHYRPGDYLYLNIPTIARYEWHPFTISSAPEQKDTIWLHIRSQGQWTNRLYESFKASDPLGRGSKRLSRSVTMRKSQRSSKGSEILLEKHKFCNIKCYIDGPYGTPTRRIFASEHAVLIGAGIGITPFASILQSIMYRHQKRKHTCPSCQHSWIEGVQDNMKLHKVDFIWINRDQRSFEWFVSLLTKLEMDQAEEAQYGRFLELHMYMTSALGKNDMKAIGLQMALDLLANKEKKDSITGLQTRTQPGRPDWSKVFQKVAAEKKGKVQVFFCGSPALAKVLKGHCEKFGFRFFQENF

| Compound | z-score [1] | composite z-score [2] | z-score [3] | z-score [4] | z-score [5] | z-score [6] | z-score [7] | z-score [8] | z-score [9] | z-score [10] | z-score [11] | z-score [12] | z-score [13] | z-score [14] | z-score [15] | z-score [16] | z-score [17] | z-score [18] | z-score [19] | z-score [20] |
| --- | --- | --- | --- | --- | --- | --- | --- | --- | --- | --- | --- | --- | --- | --- | --- | --- | --- | --- | --- | --- |
| COc1ccc(C#Cc2ccc3c(c2)[C@]2(C(=O)N3)[C@H](C(=O)Nc3nc4ccccc4s3)[C@H]3C(=O)O[C@H](c4ccccc4)[C@H](c4ccccc4)N3[C@@H]2c2ccc(O)cc2)cc1 | 0.663 (inactive) | 1.1 | -0.383 (inactive) | 0.53 (inactive) | -6.71 (inactive) | 0.957 (inactive) | -0.249 | 0.548 (inactive) | 0.792 (inactive) | -2.5 | -0.151 | 0.341 | 0.949 | -0.561 | -1.37 | -3.71 | -0.298 (inactive) | -1.02 | -1.18 | 0.279 (inactive) |
| CCC[C@@H]1C[C@@]1(CCC)[C@@H](NS(=O)(=O)c1cccc2cccnc12)c1ccc(Cl)cc1 | -1.61 (inactive) | 0.617 | 0.0126 (inactive) | 0.765 (inactive) | -1.01 (inactive) | 1.01 (inactive) | 0.883 | -0.357 (inactive) | -0.382 (inactive) | 0.127 | 1.54 | -1.13 | 0.112 | 0.0781 | -0.99 | 3.46 | 0.112 (inactive) | 0.137 | -0.855 | -0.132 (inactive) |
| CC(C)CNC(=O)[C@@]1(Cc2ccccc2I)c2ccccc2C(=O)N(C2CCCCC2)[C@H]1c1ccc(CO)cc1 | -0.664 (inactive) | 0.257 | 3.85 (inactive) | 0.198 (inactive) | 2.26 (inactive) | 0.183 (inactive) | -0.141 | -0.394 (inactive) | 0.839 (inactive) | 0.184 | -0.175 | -0.316 | -0.762 | -1.45 | -2.39 | -0.396 | -0.485 (inactive) | -0.594 | -0.213 | 0.623 (inactive) |
| O[C@@H](Cc1ccccc1)[C@H]1C2C=CCCC=C2CN1Cc1cccc(Cl)c1 (stereo not given in full) | 1.31 (inactive) | 0.0701 | 2.58 (inactive) | 0.499 (inactive) | 1.33 (inactive) | 0.108 (inactive) | 0.399 | -0.318 (inactive) | -1.27 (inactive) | -0.609 | 0.675 | -0.0495 | 1.31 | -3.23 | -2.25 | -0.241 | -0.173 (inactive) | -0.771 | -2.86 | -0.462 (inactive) |
| COc1cc2c(cc1O)C(c1cccs1)N(C)CC2 (stereo not given) | 0.158 (inactive) | -0.103 | 4.23 (inactive) | 1.17 (inactive) | -0.0863 (inactive) | 0.352 (inactive) | -0.331 | -4.66 (inactive) | -2.71 (inactive) | -2.33 | -0.416 | -0.344 | 0.448 | 0.405 | 0.586 | -1.13 | -0.0427 (inactive) | -0.0651 | -1.06 | -0.568 (inactive) |
| CCCc1cc2c(n1Cc1cc(F)cc(F)c1)C(C)C1CN(C(=O)c3ccccc3)C(C)(C(=O)OC)C21 (stereo not given) | -1.55 (inactive) | 0.269 | 3.82 (inactive) | 0.144 (inactive) | 1.95 (inactive) | 0.251 (inactive) | -0.712 | -1.69 (inactive) | -2.91 (inactive) | -2.52 | -0.679 | 0.149 | -0.237 | -1.7 | -4.39 | 2.5 | -1.98 (inactive) | -0.904 | -1.79 | -0.675 (inactive) |
| COCCOC(=O)N1C(=O)[C@@]2(c3cc(C#CCC(C(=O)OC)C(=O)OC)ccc31)[C@H](C(=O)Nc1nc3ccccc3s1)[C@H]1C(=O)O[C@H](c3ccccc3)[C@H](c3ccccc3)N1[C@@H]2c1ccccc1OCCO | 0.275 (inactive) | 0.212 | 11.2 (active) | 2.85 (inactive) | 0.599 (inactive) | 2.31 (inactive) | 0.0413 | 0.652 (inactive) | 0.671 (inactive) | 0.234 | 1.84 | 0.6 | 1.31 | -0.139 | 0.199 | -2.23 | 0.803 (inactive) | -0.859 | -1.19 | -0.454 (inactive) |
| [N-]=[N+]=NCc1ccccc1C[C@]1(C(N)=O)COC(c2ccc(OCCCO)cc2)=N1 | 2.84 (inactive) | 0.52 | 15.3 (active) | 1 (inactive) | 1.68 (inactive) | -0.185 (inactive) | 2.31 | -1.48 (inactive) | -0.0652 (inactive) | -1.07 | 0.446 | 0.431 | 1.28 | -0.761 | 0.0881 | -0.234 | 1.16 (inactive) | -0.425 | 1.07 | -1.1 (inactive) |
| COC(=O)C(CC#Cc1ccc2c(c1)[C@]1(C(=O)N2)[C@H](C(=O)Nc2nc3ccccc3s2)[C@H]2C(=O)O[C@H](c3ccccc3)[C@H](c3ccccc3)N2[C@@H]1c1ccc(O)cc1)C(=O)OC | -1.2 (inactive) | 0.0809 | 1.14 (inactive) | 0.922 (inactive) | -4.32 (inactive) | 1.3 (inactive) | 0.0065 | 1.28 (inactive) | 0.602 (inactive) | -0.0824 | 0.567 | 0.823 | 1.49 | -1.15 | -3.43 | -2.74 | -0.383 (inactive) | -1.31 | -0.561 | 0.502 (inactive) |
